Most compounds without a hit are left out; they make up all but 2.4% or so of the library.
CHRM1 antagonist: blocks human M1 muscarinic receptor | actives 1.3% (n = 360,000) | AID 588852 | inhibition, % at 3 µM | P11229 | CHO-K1 hM1, Fluo-8 calcium fluorescence, ACh EC80 antagonist;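 active = percent inhibition above its own plate's cutoff, namely the mean of that plate's compound wells plus 3 SD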;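 note: peak over basal fluorescence ratio during 140 s after agonist addition; 0% = ACh EC80 plus DMSO and 100% = DMSO alone without agonist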
Target sequence (P11229 whole entry, looked up): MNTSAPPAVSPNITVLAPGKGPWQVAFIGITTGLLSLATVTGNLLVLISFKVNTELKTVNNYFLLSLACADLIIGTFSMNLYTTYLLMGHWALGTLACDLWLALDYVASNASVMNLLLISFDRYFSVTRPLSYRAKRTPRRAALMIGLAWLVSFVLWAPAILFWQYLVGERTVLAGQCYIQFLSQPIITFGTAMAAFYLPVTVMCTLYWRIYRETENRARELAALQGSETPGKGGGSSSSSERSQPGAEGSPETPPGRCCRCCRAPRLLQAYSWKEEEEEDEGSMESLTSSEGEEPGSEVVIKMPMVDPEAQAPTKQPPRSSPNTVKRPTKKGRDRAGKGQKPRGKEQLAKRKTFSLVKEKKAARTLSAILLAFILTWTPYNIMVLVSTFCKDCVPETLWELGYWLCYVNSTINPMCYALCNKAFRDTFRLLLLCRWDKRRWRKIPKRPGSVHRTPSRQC
CHO-K1 Ca antag: counter-screen for M1 antagonists: effect in parental CHO-K1 cells; ATP-induced calcium, Fluo-8 fluorescence; inhibition, % at 3 µM; actives 0.6% (n = 360,000);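 active = inhibition above a per-plate cutoff, the plate's mean sample inhibition plus 3 SD, cut at about 24% in these data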;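 note: 0% = DMSO plus EC80 ATP and 100% = DMSO alone without ATP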
M1 PAM: potentiates human M1 receptor response to acetylcholine | P11229 | activation, % at 3 µM | AID 588819 | CHO-K1 hM1, Fluo-8 calcium fluorescence, ACh EC20; 0% = ACh EC20, 100% = maximal ACh | actives 0.088% (n = 360,000); in the data active = activation above about 19%, passing the limit was not always enough
CHO-K1 Ca PAM: counter-screen for M1 PAMs: effect in parental CHO-K1 cells; activation, % at 3 µM; ATP EC20, Fluo-8 calcium fluorescence; 0% at ATP EC20, 100% at ATP max; AID 602247; actives 0.02% (n = 360,000);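 active = activation above the run cutoff, the mean activation of all test compounds plus 3 SD, cut at about 40% in these data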;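 note: peak over basal fluorescence ratio in a 140 s read after ATP addition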
CHO-K1 Ca ag: counter-screen for M1 agonists: effect in parental CHO-K1 cells. Fluo-8 calcium fluorescence; scaled to maximal ATP response, vehicle zero. activation, % at 3 µM. actives 0.48% (n = 360,000); in the data active = activation above about 15%;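 note: untransfected CHO-K1 host cells lacking M1 receptor as counterscreen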
CHRM1 agonist: human M1 muscarinic receptor agonism; P11229; CHO-K1 hM1, Fluo-8 calcium fluorescence, agonist mode; 0% DMSO, 100% acetylcholine EC100; activation, % at 3 µM; actives 0.33% (n = 360,000);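 active = activation above the run's mean compound activation plus 3 SD, cut at about 16% in these data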;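 note: peak over basal fluorescence ratio within a 140 s kinetic read after compound addition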
Numbers without * were called inactive; . = no result shown; ! = not active in a repeat.

SMILES	CHRM1 antagonist	CHO-K1 Ca antag	M1 PAM	CHO-K1 Ca PAM	CHO-K1 Ca ag	CHRM1 agonist
COc1ccc(CCNC(=O)CN2C(=O)NC(c3ccccc3)(c3ccccc3)C2=O)cc1	10	-8	-7	4	2	-1
CN1CCS/C1=C\C=C1/SC(=S)N(CC(=O)O)C1=O	6	11	-8	7	40*	12
CC(C)c1cc(CNC(=O)c2cc(COc3cncc(Cl)c3)on2)on1	-4	11	7	-12	16*	-2
Cc1c(C(=O)NCC2COc3ccccc3O2)oc2ccc(S(=O)(=O)N3CCOCC3)cc12 (configuration not stated)	35*	13	-7	0	5	2
Cc1c(C(=O)NCC(c2ccco2)N2CCCC2)sc2ccccc12 (configuration not stated)	-11	-10	4	23	1	-6
CC1=CC(C)(C)NC(=S)N1c1cccc2cc(S(=O)(=O)O)ccc12	14	2	3	-8	4	0
O=C(Nc1nc2ccccc2s1)c1ccc(N2CCCCC2)c([N+](=O)[O-])c1	-4	1	1	5	0	-7
O=C(Nc1cccc(-c2cnc3ccccc3n2)c1)c1ccccc1	-4	13	4	-15	0	2
COc1ccc(CNC(=O)c2sc(=O)n(Cc3ccccc3C)c2C)cc1	7	6	-7	-9	17*	34*
CN1CCC(Oc2ccccc2Sc2ccccc2)CC1	100*	6	-26	3	4	-9
C=CCC[C@H](CCCCC)OC(=O)/C=C/[C@@H](O)[C@H](O)C[C@@H](O)CC=C	.	-3	.	-3	0	.
COC(=O)c1[nH]c2ccccc2c1NC(=O)C(C)N1CC(C)OC(C)C1 (configuration not stated)	-18	-6	7	13	1	1
CCn1c(NC(=O)/C=C/c2ccc(F)cc2)nc2ccccc21	-2	-14	3	-4	5	-4
C=CCn1c(C)c(C(C)=O)c(N2CCN(C(c3ccccc3)c3ccccc3)CC2)nc1=S	35*	-9	-15	11	4	-3
COc1ccc2[nH]c3c(c2c1)CCN1C(=O)N([C@@H](C)C(=O)NC2CCCCC2C)C(=O)[C@]31C (some centres not stated)	1	-7	2	10	0	-6
C=CCOc1ccccc1CN(CCc1ccccc1)C(=O)c1cccc(S(C)(=O)=O)c1	4	-5	-3	8	16*	-5
Cc1ccccc1Nc1nc(N)nc(COC(=O)c2ccc(O)cc2)n1	-6	-4	12	26	7	19*
CN1CCN(CCCNC(=O)c2cc3c(=O)n(C)c4ccccc4c3s2)CC1	20	29*	-14	-7	0	-8
CN(C)c1nc(Nc2ccc(Cl)cc2)nc(OCC#N)n1	9	27*	-7	-10	1	-5
O=S(=O)(c1ccc(Cl)cc1)c1snnc1-c1ccccc1	37*	-6	-22	22	1	-6
CN1CCC(OC(=O)c2ccco2)CC1	27	0	-17	-6	1	-8
Cc1ccccc1NC(=O)C[n+]1cc(-c2ccccc2)n2c1CCC2	50*	16	-17	-21	5	-2
CC(=O)c1ccc(OCc2cc(C(=O)N3CCC(c4ccncc4)CC3)no2)cc1	14	19	-11	-28	15*	1
COc1ccc(F)cc1C(=O)C1CCCN(Cc2c(C)n(C)n(-c3ccccc3)c2=O)C1 (configuration not stated)	36*	7	-32	22	2	-14
COc1cc(N=c2c([N+](=O)[O-])nn(-c3ccc4c(c3)OCCO4)n2O)cc(OC)c1	-5	-10	2	13	2	-4
SMILES	CHRM1 antagonist	CHO-K1 Ca antag	M1 PAM	CHO-K1 Ca PAM	CHO-K1 Ca ag	CHRM1 agonist
Cc1ccc(-n2nnnc2SCn2nnc3ccccc3c2=O)c(C)c1	19	24*	-7	-8	10	3
Cc1ccsc1C(=O)NCc1ccc(F)cc1	-1	-2	0	0	0	-5
CCC12CCC3c4ccc(O)cc4CCC3C1CC(O)C2O (configuration not stated)	0	-1	-1	-17	1	1
Cn1cc(CN2CCCC(C(=O)c3ccc(-c4ccccc4)cc3)C2)cn1 (configuration not stated)	-3	-15	-13	19	3	-11
Cc1c(NC(=O)c2ccc(N(C)S(=O)(=O)c3ccccc3)cc2)c(=O)n(-c2ccccc2)n1C	7	-2	-6	-1	1	-15
CN(Cc1cn(Cc2cccc(C(F)(F)F)c2)nn1)C1CN(Cc2cn(Cc3cccc(C(F)(F)F)c3)nn2)S(=O)(=O)C1 (configuration not stated)	.	-8	.	-1	4	.
O=C(CS(=O)(=O)c1ccc(Cl)cc1)N1CCN(c2ccccc2)CC1	-25	-8	15	7	1	0
CCOC(=O)Cc1csc(NC(=O)Nc2ccc(Cl)cc2)n1	32	16	-11	-24	18*	7
CC1(C)NC(=O)N(CC(=O)OCC(=O)Nc2cc(S(=O)(=O)N3CCCCCC3)ccc2Cl)C1=O	6	-2	-8	8	3	-2
COc1ccc(Cl)cc1NC(=O)NCC1CCN(Cc2cc(C)ccc2C)CC1	-4	-9	5	10	16*	-5
OC12CCCCC1C(c1ccc3c(c1)OCO3)N(Cc1cccc(F)c1)CC2 (configuration not stated)	-8	-6	8	21	1	-2
CCN1CCN(C2=C(Cl)C(=O)N(Cc3ccccc3)C2=O)CC1	78*	-3	-22	5	0	-5
COc1ccc(NC(=O)CC(NCc2ccccn2)C(=O)O)cc1 (configuration not stated)	-2	3	11	20	18*	-5
COc1cc(NC(=O)CCc2c(C)noc2C)c(Cl)cc1C(=O)O	4	-4	-3	16	0	-1
CC(C)[C@H](NC(=O)c1cccc(S(=O)(=O)N2CCOCC2)c1)C(=O)OCC(=O)Nc1cccc(Br)c1	18	-18	-8	12	10	19*
Cc1ccc2[nH]c3c(N4CCc5ccccc5C4)ncnc3c2c1	30*	35*	-15	-4	10	4
O=[N+]([O-])c1ccc(C[n+]2cccc3c4ccccc4ccc32)cc1	1	-16	0	21	2	-5
COC(=O)C(CC(=O)c1ccc(Br)cc1)n1nc(C)cc1C (configuration not stated)	21	-4	-20	-3	1	-8
CCN1/C(=C/C(C)=C/c2sc3ccccc3[n+]2CC)Sc2ccccc21	48*	34*	-24	-8	20*!	11
Cc1[nH]c(C)c(S(=O)(=O)N2CCN(c3ccccc3F)CC2)c1C(=O)N1CCCCC1	-2	-5	7	-14	1	-1
CN(C)CCC(=O)C(Cc1ccccc1)c1ccccc1 (configuration not stated)	73*	-7	-27	21	3	-7
Cc1cc(OCC(=O)N2CCN(c3ccccn3)CC2)c(C)cc1Br	11	-1	-3	-14	1	-1
